From ChEMBL document CHEMBL4513216, “Probing the Open Global Health Chemical Diversity Library for Multistage-Active Starting Points for Next-Generation Antimalarials” (ACS Infect Dis, 2020)
The campaign covered roughly 65,000 compounds. About 2,100 (3.2%) showed an effect of 50% or more. The median lay at about -52%. This is one part of a sample in which strong results are shown more often than they occur.

system: Plasmodium falciparum; assay: Screen against P. falciparum Asexual Blood Stage (ABS), at 5uM; type: functional, Dd2; conditions: tested at 5 uM

Row | SMILES | INHIBITION [%]
1 | CO[C@H]1CCN(S(=O)(=O)c2cccnc2)[C@@H]2CN(CC3CC3)C[C@H]12 | 31
2 | CC(C)(C)C(=O)NS(=O)(=O)c1ccc(C#N)c(C(F)(F)F)c1 | -87.2
3 | CC(C)N1CCCC(C(=O)N2CCN(c3nsc4ccccc34)CC2)C1 (centres undefined) | 70.4
4 | OCCN1CCC(F)(F)C2(CCN(c3cccnc3)C2)C1 (centres undefined) | -46.2
5 | Clc1ccc(C2(CNC3=NCCN3)CC2)cc1 | 83.2
6 | CN(CCCO)Cc1cc(Cl)ccc1OCC(O)CN1CCCCCC1 (centres undefined) | 90.7
7 | O=C1NCc2ccccc2CC12CCN(Cc1ccncc1Cl)C2 (centres undefined) | -32
8 | C[C@H]1C[C@@H]2CCN(Cc3nccs3)C[C@H]2O1 | -9.59
9 | O=C(CC1CC1)N[C@@H]1CN(Cc2cccnc2)C[C@@H]2CCCO[C@@H]21 | -42.5
10 | COc1ccc2[nH]c(C[C@@H]3C[C@@H](C(C)C)[C@H](CN(C)C)C=C3C)nc2c1 | 78.9
11 | CC(C)N1CCC2(CCN(C(=O)c3cccnc3)CC2)C1 | 5.83
12 | Cc1cnc(N2CCN3C[C@H](OCc4ccccn4)C[C@H]3C2)nc1 | -24.1
13 | COCCN1C[C@@H]2[C@@H](OC)CCN(Cc3cccc(C)n3)[C@@H]2C1 | -1.19
14 | Cc1cc(C(=O)NCC(=O)N2CCOCC2)nn1C(C)(C)C | -113
15 | O=C(NCCc1ccccn1)[C@@]12CCO[C@@H]1CCN(C1CCC1)C2 | 44.6
16 | CCN1C[C@@H]2CN(Cc3cccs3)C[C@@H]2C1=O | 37.6
17 | CCN1CCCC12CCCN(c1ncccn1)C2 (centres undefined) | -31.8
18 | CS(=O)(=O)CC1(CNc2ccc(C#N)c(C(F)(F)F)c2)CC1 | -27
19 | COc1cccc(-n2ccc3nc(N4CCCC4)ncc3c2=O)c1 | 91.7
20 | c1cc(CN2CCOCC3(CCNCC3)C2)ccn1 | -114
21 | Cc1cnc(N2CCc3c(cnc(C)c3C(=O)O)C2)nc1 | -89.7
22 | COCC(=O)NC[C@H]1C[C@@H]2CCN1C[C@@H]2c1cc(-c2cccs2)nn1C | -43.2
23 | Cc1cc(N2CCCC2c2cccnc2)nc(C)n1 (centres undefined) | -10.2
24 | CCN1CCC2(CC1)C(=O)Nc1ccc(C(=O)NC)cc12 | -38.9
25 | Cc1ccc(CN2CC[C@@H]3[C@H]2CCC(=O)N3Cc2ccncc2)s1 | -6.15
26 | CC(C)N(Cc1ccccn1)Cc1nc2c(cnn2C)c(=O)[nH]1 | 74.2
27 | Cc1cccc(CN2CC[C@@H]3[C@@H]2CCN3C(=O)c2cc(C)on2)n1 | -95.7
28 | Cc1nn(-c2ccccn2)c2c1C(c1cnn(C)c1)SCC(=O)N2 (centres undefined) | -90.8
29 | N#Cc1cccc(CN2C[C@@H]3CN(c4ncccn4)C[C@@H]3C2)c1 | 19
